Unmarked numbers belong to inactive results.
Key:
[1] = system: Sporothrix brasiliensis CBS 133006; assay: growth inhibition relative to untreated control; higher = more growth inhibition (more antifungal activity), active = 80 or more; extreme values may be limits of the assay; details: 1 µM; 48 h
Outline: (§1)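 The reported figure is percent growth inhibition relative to untreated cells, from quadruplicate runs. Yeast-form cells of the reference isolates at 1 x 10^5 CFU/ml were exposed to library compounds at a final 1 μM for 48 h at 35°C in 5% CO2, and growth was assessed by microscopy and spectrophotometric readings.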

[2] = system: Sporothrix schenckii ATCC 32286; assay: as above; details: 1 µM; 48 h
Outline: as §1

Question: N#CCN(CCCCN1CCN(c2ccc(F)cc2)CC1)C(=O)OCc1ccccc1 was tested. Which growth inhibition [1] did it give?
Answer: The growth inhibition was 11.2%.

Question: What about the growth inhibition [2] of the same molecule?
Answer: Its growth inhibition is 2.5%.

Question: How did the growth inhibition [1] turn out when O=C(Nc1c(O)cccc1-c1nc2c(C(=O)O)cccc2o1)c1cc(-c2ccccc2)on1 was run?
Answer: The growth inhibition was 38.2%.

Question: And the growth inhibition [2]?
Answer: The growth inhibition was 3.75%.

Question: With C[C@H](c1ccc2c(c1)CCCC2)N(C)c1ncc2c(N)nc(N)nc2n1 as the molecule, how does the growth inhibition [1] read?
Answer: Its growth inhibition is 10%.

Question: What about the growth inhibition [2] of the same molecule?
Answer: The growth inhibition was 0%.

Question: Which results are given for C[C@@H]1[C@H](O)[C@@H](C)/C=C/C=C/C=C/C=C/C=C/C=C/C=C/[C@H](O[C@@H]2O[C@H](C)[C@@H](O)[C@H](N)[C@@H]2O)C[C@@H]2O[C@](O)(C[C@@H](O)C[C@@H](O)[C@H](O)CC[C@@H](O)C[C@@H](O)CC(=O)O[C@H]1C)C[C@H](O)[C@H]2C(=O)O?
Answer: growth inhibition [1]: 24%; growth inhibition [2]: 16%

Question: What does the source list for O=C(NC1CC1)c1ccc(CSCc2ccccc2Cl)o1?
Answer: growth inhibition [1]: 6.25%; growth inhibition [2]: 2%

Question: CC1=Nc2ccc(Cl)cc2C(c2ccccc2)N1CCNC(=O)CN(C)C (configuration not stated) was tested. Which growth inhibition [1] did it give?
Answer: The growth inhibition was 22.8%.

Question: And the growth inhibition [2]?
Answer: Its growth inhibition is 0%.

Question: What does the source list for COc1cc(Br)cc2cc(C(=O)Nc3cccc(C(F)(F)F)c3)c(=O)oc12?
Answer: growth inhibition [1]: 11.5%; growth inhibition [2]: 6.75%

Question: With Cc1cc(NC(=O)c2ccc(Oc3ccc(Cl)cc3O)o2)no1 as the molecule, how does the growth inhibition [1] read?
Answer: The growth inhibition was 18.8%.

Question: And the growth inhibition [2]?
Answer: The growth inhibition was 2.75%.

Question: For O=C(Nc1nnc(-c2ccc(Cl)s2)o1)c1ccc(Cl)s1, which growth inhibition [1] is on record?
Answer: Its growth inhibition is 27.8%.

Question: And the growth inhibition [2]?
Answer: Its growth inhibition is 42%.

Question: What does the source list for Nc1ncnc2[nH]nc(Cc3cccc4ccccc34)c12?
Answer: growth inhibition [1]: 6.25%; growth inhibition [2]: 0%

Question: For OCCc1ccc(Nc2nccc(-c3nnc4ccccn34)n2)cc1, which growth inhibition [1] is on record?
Answer: The growth inhibition was 28.2%.

Question: And the growth inhibition [2]?
Answer: Its growth inhibition is 2.5%.
